An excerpt weighted towards active compounds, which were near 9.3% of everything screened.
SMN2 splice enh = SMN2 splice variant enhancement; actives 2.8% (n = 210,000); HEK293 SMN2-luciferase splicing reporter, luminescence, 30-36 h; Potency, µM (series often up to 46.1 µM), for the others: top-dose activity change, positive = activation, most hits filed as activators; AID 1458; further: % of control where 0% means no effect; nearly all actives have a fitted effect of over 55% in size
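qHTS luciferase splicing reporter: luminescence rises when SMN2 exon 7 is included in transfected HEK293 cells. Compound exposure lasted 30-36 h at 37C, with 4.5 mM final sodium butyrate as control, followed by a ONE-Glo read.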
ELG1 DNA repair = inhibitors of ELG1-dependent DNA repair in HEK293T cells; Potency, µM (titrated, usually from 46.1 µM), without a hit: top-dose activity change, negative = inhibition, hits mostly inhibitors; actives 2.3% (n = 330,000); HEK293T ELG1-luciferase reporter, luminescence, 16 h; DNA damage induced by 5-fluorouridine; further: on the % scale 0 is the no-effect control and ±100 the full control effect; nearly all actives have a fitted effect of over 55% in size
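HEK293T cells expressing luciferase-tagged ELG1 (2,000/well) received 5-Fluorouridine plus compound or DMSO for 16 hr at 37 °C. Luciferase was read by ONE-Glo luminescence after 30 min at room temperature.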
FLuc counter = counter-screen for miR-21 project: firefly luciferase inhibitors or activators; P08659; purified FLuc, Km substrates, luminescence inhibition; Potency, µM (titrated, usually from 57.5 µM), for the others: at the highest dose activity change, negative = inhibition, most hits filed as inhibitors; actives 6.9% (n = 360,000); AID 588342;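 further: plate controls were vehicle for no effect and reference inhibitor for full effect; nearly all actives have a fitted effect of over 55% in size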
Target sequence (P08659 whole entry, looked up): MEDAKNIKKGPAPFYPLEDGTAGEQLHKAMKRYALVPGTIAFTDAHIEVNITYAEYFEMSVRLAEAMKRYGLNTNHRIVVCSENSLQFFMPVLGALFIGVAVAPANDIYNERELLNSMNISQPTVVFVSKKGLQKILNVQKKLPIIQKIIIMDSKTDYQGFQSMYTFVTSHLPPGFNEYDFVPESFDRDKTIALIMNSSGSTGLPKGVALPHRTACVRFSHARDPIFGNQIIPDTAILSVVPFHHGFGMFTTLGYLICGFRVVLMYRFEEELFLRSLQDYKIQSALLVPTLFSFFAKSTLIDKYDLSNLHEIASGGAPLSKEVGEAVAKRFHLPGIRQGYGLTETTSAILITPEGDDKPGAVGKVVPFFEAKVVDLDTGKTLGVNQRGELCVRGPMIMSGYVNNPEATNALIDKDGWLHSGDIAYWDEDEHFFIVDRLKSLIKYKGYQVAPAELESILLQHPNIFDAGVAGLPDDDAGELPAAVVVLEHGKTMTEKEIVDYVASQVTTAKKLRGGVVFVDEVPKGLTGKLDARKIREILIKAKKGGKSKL
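Purified P. pyralis luciferase, 10 nM final, with Km-level 10 uM D-luciferin and 10 uM ATP in 50 mM Tris acetate pH 7.5, 10 mM Mg acetate, 0.01% Tween-20, 0.05% BSA; 6-point qHTS titration about 60 µM downward; luminescence read.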
NPC1 prom act = activators of NPC1 promoter; Potency, µM (titrated, usually from 9.22 µM), for inactives: at the highest dose activation, most hits filed as activators; actives 2.4% (n = 320,000); Huh7 NPC1 promoter luciferase reporter, 24 h; further: % of control where 0% means no effect; nearly all actives have a fitted effect of over 60% in size
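Cells: Huh7 expressing luciferase under the NPC1 promoter, 1500/well. Seeded 2 h, compound added, incubated 24 h at 37 °C. Luciferase reagent, 10 min ambient, then luminescence.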
Rab9 prom act = activators of Rab9 promoter. Huh7 Rab9 promoter-luciferase reporter, luminescence, 24 h. Potency, µM (series often up to 9.22 µM), for the others: at the highest dose activation, negative = inhibition, hits mostly activators. actives 2.8% (n = 320,000). AID 485297; further: % of control where 0% means no effect; nearly all actives have a fitted effect of over 60% in size
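Huh7 cells stably carrying a Rab9 promoter-luciferase reporter, 1500 cells per well in OP-MEM I with 10% FBS, treated with compound 24 hours at 37C. Luciferase activity read by luminescence after 10 minutes with Amplite reagent.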
ELG1 genotox = genotoxicity induction in ELG1-luciferase HEK293T cells | HEK293T ELG1-luciferase reporter, luminescence, 16 h | Potency, µM (doses to about 46 µM), inactives show at the highest dose activity change, positive = activation, most hits filed as activators | actives 1.3% (n = 330,000); further: % of control where 0% means no effect; nearly all actives have a fitted effect of over 60% in size
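Screening used a luciferase reporter fused to human ELG1 in HEK293T cells. Luminescence was read on a CCD plate imager after 16 hr exposure and 30 min ONE-Glo incubation.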
An asterisk follows results filed as active. The call rests on the fitted dose curve; in most records, active means well fitted curve in the direction sought with a large enough effect; inconclusive means small, poorly fitted or top-dose-only effect, or another doubt; inactive means no such curve, though single readings can be large; an effect the other way counts as inactive or inconclusive. Potency means the concentration at half of the fitted maximal effect.

For O=C(Nc1ccc(N2C(=O)C3CCCCC3C2=O)cc1Cl)c1cccs1 (configuration not stated) the results were SMN2 splice enh 12%, ELG1 DNA repair 17%, FLuc counter 1%, NPC1 prom act -2%, Rab9 prom act 9% and ELG1 genotox 8%.
Screening O=C(Nc1ccc(Cl)cc1)Nc1nnc(SCc2ccc(Cl)cc2)s1 returned SMN2 splice enh -14%, ELG1 DNA repair -23%, FLuc counter 4%, NPC1 prom act -1%, Rab9 prom act -13% and ELG1 genotox -1%.
For O=C(N/N=C/c1ccc(OC(F)F)cc1)c1ccc(Br)cc1 the results were SMN2 splice enh 19%, ELG1 DNA repair -8%, FLuc counter inconclusive, NPC1 prom act -1%, Rab9 prom act 3% and ELG1 genotox 7%.
Cc1ccc(NC(=S)N2CCCCCC2)cc1 was read as ELG1 DNA repair 0%, FLuc counter 8.5µM*, NPC1 prom act inconclusive, Rab9 prom act inconclusive and ELG1 genotox inconclusive.
For N#Cc1ccc(C(=O)NC23CC4CC(CC(C4)C2)C3)cc1 the results were ELG1 DNA repair -9%, FLuc counter 5%, NPC1 prom act -5%, Rab9 prom act -8% and ELG1 genotox -7%.
`CC(C)(C)c1ccc(Oc2ccc(NC(=O)C3CC=CCC3C(=O)O)cc2)cc1` (configuration not stated) gave SMN2 splice enh 16µM*, ELG1 DNA repair 20%, FLuc counter 27µM*, NPC1 prom act 2%, Rab9 prom act -8% and ELG1 genotox -1%.
`O=C(NCCN1C(=O)C2C3C=CC(C3)C2C1=O)Nc1ccccc1` (configuration not stated) gave SMN2 splice enh -13%, ELG1 DNA repair inconclusive, FLuc counter -6%, NPC1 prom act 3%, Rab9 prom act 1% and ELG1 genotox 12%.
Screening O=C(COc1ccc(Cl)cc1Br)NC(=O)NC1CCCC1 returned ELG1 DNA repair inconclusive, FLuc counter 6µM*, NPC1 prom act 3.5µM*, Rab9 prom act 3.2µM* and ELG1 genotox inconclusive.
`COc1ccc(S(=O)(=O)N2CCCCCC2)cc1C(=O)NCCOc1ccc(C)cc1` gave ELG1 DNA repair inconclusive, FLuc counter 4%, NPC1 prom act 3%, Rab9 prom act 0% and ELG1 genotox -3%.
`O=C(c1cc(-c2ccc(Cl)cc2)on1)N1CCCCCC1` gave ELG1 DNA repair inconclusive, FLuc counter 1.9µM*, NPC1 prom act 0.79µM*, Rab9 prom act 1.1µM* and ELG1 genotox 4.6µM*.
Cc1cccc2[nH]c3c(N4CCC5(CC4)OCCO5)ncnc3c12 was read as SMN2 splice enh -25%, ELG1 DNA repair 16µM*, FLuc counter inconclusive, NPC1 prom act -11%, Rab9 prom act 2% and ELG1 genotox 3%.
Screening O=C(CNC(=O)c1ccco1)OCc1c(F)cccc1Cl returned SMN2 splice enh 19%, ELG1 DNA repair 3%, FLuc counter 15µM*, NPC1 prom act 1%, Rab9 prom act -9% and ELG1 genotox 4%.
`Cc1cc(-c2csc(NC(=O)C3=COCCO3)n2)c(C)n1C` gave ELG1 DNA repair 16%, FLuc counter -13%, NPC1 prom act 10%, Rab9 prom act 17% and ELG1 genotox 1%.
O=C(O)c1cccc(NC(=S)N/N=C/c2cccnc2)c1 was read as SMN2 splice enh 16%, ELG1 DNA repair inconclusive, FLuc counter 11µM*, NPC1 prom act inconclusive, Rab9 prom act inconclusive and ELG1 genotox inconclusive.
Screening CC(CC(=O)N1CCN(c2cccc(Cl)c2)CC1)S(=O)(=O)c1ccc2c(c1)NC(=O)CO2 (configuration not stated) returned ELG1 DNA repair inconclusive, FLuc counter 0%, NPC1 prom act -15%, Rab9 prom act -27% and ELG1 genotox -15%.
Screening O=S(=O)(Nc1cc(Sc2cccc3cccnc23)c(O)c2ccccc12)c1ccc(F)cc1 returned SMN2 splice enh -76%, ELG1 DNA repair 9.2µM*, FLuc counter inconclusive, NPC1 prom act -22%, Rab9 prom act -32% and ELG1 genotox -12%.
For CSc1ccc(NC(=O)Nc2cccn(Cc3ccccc3)c2=O)cc1 the results were ELG1 DNA repair 12%, FLuc counter 11µM*, NPC1 prom act -5%, Rab9 prom act -4% and ELG1 genotox 14%.
For O=C(CN1C(=O)C2CCCCN2c2ccc(C(=O)N3CCCC3)cc21)NCc1ccccc1 (configuration not stated) the results were FLuc counter -2%.
Screening O=C(COc1ccc(Cl)cc1)Nc1ccc(Cl)cn1 returned ELG1 DNA repair inconclusive, FLuc counter 12µM*, NPC1 prom act inconclusive, Rab9 prom act inconclusive and ELG1 genotox inconclusive.
CS(=O)(=O)c1nc(-c2ccc(Br)cc2)cc(-c2ccccc2)c1C#N was read as SMN2 splice enh -40%, ELG1 DNA repair 16µM*, FLuc counter 5%, NPC1 prom act -8%, Rab9 prom act -21% and ELG1 genotox -38%.
`COC(=O)Cc1ccc(NC(=S)N2CCN(c3ccc(OC)cc3)CC2)cc1` gave SMN2 splice enh -46%, ELG1 DNA repair -14%, FLuc counter 5%, NPC1 prom act -2%, Rab9 prom act -2% and ELG1 genotox -4%.
O=C(Nc1ccc(N2CCOCC2)cc1)Nc1ccc2nc(-c3ccco3)c(-c3ccco3)nc2c1 was read as SMN2 splice enh -18%, ELG1 DNA repair 6.5µM*, FLuc counter -6%, NPC1 prom act -3%, Rab9 prom act -8% and ELG1 genotox -7%.
For O=C(Nc1ccc2nc[nH]c2c1)c1ccco1 the results were SMN2 splice enh 8%, ELG1 DNA repair inconclusive, FLuc counter 19µM*, NPC1 prom act 19%, Rab9 prom act inconclusive and ELG1 genotox inconclusive.
For COCCCN=C1NN=C(c2cc(C)n(Cc3ccccc3Cl)c2C)CS1 the results were SMN2 splice enh inconclusive, ELG1 DNA repair inconclusive, FLuc counter 12µM*, NPC1 prom act -4%, Rab9 prom act 23% and ELG1 genotox inconclusive.
`O=C(N/N=C/c1ccc(OC(=O)c2ccc3c(c2)OCO3)cc1)c1cncc(Br)c1` gave SMN2 splice enh 5%, ELG1 DNA repair 20%, FLuc counter 2%, NPC1 prom act 23%, Rab9 prom act 13% and ELG1 genotox 5%.
For Cc1ccc(NC(=O)Nc2ccc(F)cc2)nc1 the results were SMN2 splice enh 25µM*, ELG1 DNA repair inconclusive, FLuc counter 11µM*, NPC1 prom act inconclusive, Rab9 prom act 4µM* and ELG1 genotox 8%.
Cc1ccccc1OCC(=O)NNC(=O)C1CCN(c2ncnc3sc(C)c(C)c23)CC1 was read as ELG1 DNA repair 21µM*, FLuc counter 2%, NPC1 prom act 2%, Rab9 prom act -2% and ELG1 genotox -36%.
`CC(C)Cn1c(N)c(C(=O)CSc2ccc3c(c2)OCCO3)c(=O)n(C)c1=O` gave SMN2 splice enh -58%, ELG1 DNA repair 7.3µM*, FLuc counter 5%, NPC1 prom act -16%, Rab9 prom act -26% and ELG1 genotox -8%.
`COc1ccc(/C=C/C(=O)N2CCN(C)CC2)cc1OC` gave ELG1 DNA repair 0%, FLuc counter -14%, NPC1 prom act -2%, Rab9 prom act 5% and ELG1 genotox -2%.

Assay outcomes (PubChem)
